Measurements as given in PubChem BioAssay (EPA / NIEHS).
Activity calls are given as the source filed them. How the source made its calls: active means hit-call score of the fitted dose curve at least 0.9, where 1 is the maximum; inactive means score below 0.9.

Experiments:
[1] = read-out: Matrix Metallopeptidase 9 (MMP9), MMP9 (gene 4318); assay: BSK_KF3CT_MMP9: BioMAP Diversity Plus: KF3CT Assay for Matrix Metallopeptidase 9 (MMP9) Biomarker Activity (AID 2283074); conditions: primary human keratinocytes with fibroblasts; actives raise or lower the signal;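 on AC50: MMP9 protein level quantified by ELISA in the co-culture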
Procedure, shortened: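 Human keratinocyte/foreskin fibroblast co-culture; compound added; 24 h; MMP-9 by ELISA; bidirectional fit vs DMSO baseline.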

[2] = read-out: urokinase plasminogen activator (uPA), PLAU (gene 5328); assay: BSK_KF3CT_uPA: BioMAP Diversity Plus: KF3CT Assay for urokinase plasminogen activator (uPA) Biomarker Activity (AID 2283075); conditions: primary human keratinocytes with fibroblasts; actives raise or lower the signal
Procedure, shortened: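 ELISA readout of uPA, analyzed for signal gain or loss relative to DMSO, from a human primary keratinocyte–foreskin fibroblast co-culture measured 24 h after chemical treatment.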

CD40, CD40 (gene 958) [3] = assay: BSK_LPS_CD40: BioMAP Diversity Plus: LPS Assay for CD40 Biomarker Activity (AID 2283076); conditions: primary human HUVEC with PBMC; actives raise or lower the signal
Procedure, shortened: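 In the LPS system of human endothelial cells with peripheral blood mononuclear cells, CD40 levels were read by ELISA 24 h post-treatment. Signal changes in either direction were fitted against the DMSO baseline, with parallel SRB protein staining.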

[4] = read-out: E-selectin (Homo sapiens) (UniProt P16581); assay: BSK_LPS_Eselectin: BioMAP Diversity Plus: LPS Assay for Eselectin Biomarker Activity (AID 2283077); conditions: primary human HUVEC with PBMC; actives raise or lower the signal
Procedure, shortened: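 E-selectin ELISA on LPS-stimulated endothelial cell/PBMC co-cultures, read 24 h post-treatment; gains and losses fitted against DMSO. Parallel SRB staining (0.1% SRB after 10% TCA fixation, 560 nm) flags overt cytotoxicity.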

[5] = read-out: Interleukin-8 (IL8), CXCL8 (gene 3576); assay: BSK_LPS_IL8: BioMAP Diversity Plus: LPS Assay for Interleukin-8 (IL8) Biomarker Activity (AID 2283078); conditions: primary human HUVEC with PBMC; actives raise or lower the signal
Procedure, shortened: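 ELISA read-out of IL-8 after 24 h chemical treatment of LPS-activated endothelial/PBMC human primary co-cultures. Changes either up or down relative to DMSO; overt cytotoxicity checked by sulforhodamine B staining in parallel wells.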

[6] = BSK_LPS_SRB: Viability Assessment in the BioMAP Diversity Plus: LPS Assay (AID 2283079); conditions: primary human HUVEC with PBMC;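 further: total protein by sulforhodamine B absorbance as a cytotoxicity measure; measured one day after compound addition; fitted in both directions against DMSO so loss or gain of signal counts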
Procedure, shortened: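 SRB viability endpoint: cells fixed with 10% TCA, stained with 0.1% SRB, read at 560 nm, 24 h post-dose. HUVEC/PBMC co-culture; signal change in either direction scored relative to DMSO.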

[7] = read-out: Interleukin-1 alpha (IL1a), IL1A (gene 3552); assay: BSK_LPS_IL1a: BioMAP Diversity Plus: LPS Assay for Interleukin-1 alpha (IL1a) Biomarker Activity (AID 2283080); conditions: primary human HUVEC with PBMC; actives raise or lower the signal
Procedure, shortened: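 Readout is IL-1a level by ELISA, 24 h post-dose, fitted as gain or loss relative to DMSO. System: LPS-activated human primary co-culture of vascular endothelium and peripheral blood mononuclear cells, with parallel SRB total-protein cytotoxicity.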

[8] = read-out: Monocyte Chemoattractant Protein-1 (MCP1), CCL2 (gene 6347); assay: BSK_LPS_MCP1: BioMAP Diversity Plus: LPS Assay for Monocyte Chemoattractant Protein-1 (MCP1) Biomarker Activity (AID 2283081); conditions: primary human HUVEC with PBMC; actives raise or lower the signal
Procedure, shortened: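 Secreted MCP-1 read by ELISA at 24 h post-dosing in an LPS-activated co-culture of endothelial cells with peripheral blood mononuclear cells. Fits run in both directions, DMSO as baseline; parallel SRB staining tracks overt cytotoxicity.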

[9] = BSK_LPS_PGE2: BioMAP Diversity Plus: LPS Assay for Prostaglandin E2 (PGE2) Biomarker Activity (AID 2283082); conditions: primary human HUVEC with PBMC; actives raise or lower the signal
Procedure, shortened: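 HUVEC plus human PBMC co-culture stimulated with LPS; secreted PGE2 quantified by ELISA 24 h after chemical dosing. Activity fitted bidirectionally against DMSO baseline; parallel SRB staining (0.1% SRB after 10% TCA fixation, 560 nm) flags overt cytotoxicity.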

[10] = read-out: Macrophage colony-stimulating factor (MCSF), CSF1 (gene 1435); assay: BSK_LPS_MCSF: BioMAP Diversity Plus: LPS Assay for Macrophage colony-stimulating factor (MCSF) Biomarker Activity (AID 2283083); conditions: primary human HUVEC with PBMC; actives raise or lower the signal
Procedure, shortened: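 Bidirectional fitting against DMSO was applied to M-CSF levels read by ELISA at 24 h post-dose. The system pairs human umbilical vein endothelium with peripheral blood mononuclear cells; parallel SRB staining tracked cytotoxicity.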

[11] = read-out: Tissue Factor, F3 (gene 2152); assay: BSK_LPS_TissueFactor: BioMAP Diversity Plus: LPS Assay for Tissue Factor Biomarker Activity (AID 2283084); conditions: primary human HUVEC with PBMC; actives raise or lower the signal
Procedure, shortened: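 Compound was added to an endothelial cell/PBMC co-culture, and after 24 h tissue factor (CD142) was read by ELISA. Gain or loss of signal was fitted against a DMSO baseline, and parallel SRB staining (560 nm) tracked overt cytotoxicity.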

[12] = read-out: Tumor necrosis factor (Homo sapiens) (UniProt P01375); assay: BSK_LPS_TNFa: BioMAP Diversity Plus: LPS Assay for Tumour Necrosis Factor alpha (TNFa) Biomarker Activity (AID 2283085); conditions: primary human HUVEC with PBMC; actives raise or lower the signal
Procedure, shortened: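 Human umbilical vein endothelial cells co-cultured with PBMC and stimulated with LPS. TNFa was measured by ELISA 24 h after chemical dosing, fitted bidirectionally relative to DMSO.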

CD38, CD38 (gene 952) = assay: BSK_SAg_CD38: BioMAP Diversity Plus: SAg Assay for CD38 Biomarker Activity (AID 2283087); conditions: primary human HUVEC with PBMC; actives raise or lower the signal
Procedure, shortened: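 Human HUVEC plus PBMC co-culture stimulated with superantigen; CD38 measured by ELISA 24 h after chemical dosing. Fluorescence read-out, bidirectional fit against DMSO; cytotoxicity tracked in parallel by SRB and Alamar Blue.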

CD40, CD40 (gene 958) [13] = assay: BSK_SAg_CD40: BioMAP Diversity Plus: SAg Assay for CD40 Biomarker Activity (AID 2283088); conditions: primary human HUVEC with PBMC; actives raise or lower the signal
Procedure, shortened: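 CD40 is measured by fluorescence ELISA in an endothelial/PBMC primary human co-culture at 24 h post-dose. Fitting is bidirectional, DMSO baseline. Parallel SRB staining (560 nm) flags cytotoxicity.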

CD69, CD69 (gene 969) = assay: BSK_SAg_CD69: BioMAP Diversity Plus: SAg Assay for CD69 Biomarker Activity (AID 2283089); conditions: primary human HUVEC with PBMC; actives raise or lower the signal;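 on AC50: cell surface CD69 protein quantified by ELISA with fluorescence detection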
Procedure, shortened: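 Values derive from bidirectional fitting relative to DMSO vehicle. Cells: umbilical vein endothelium plus peripheral blood mononuclear cells, treated 24 h before fluorescent ELISA for CD69.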

[14] = read-out: Monocyte Chemoattractant Protein-1 (MCP1), CCL2 (gene 6347); assay: BSK_SAg_MCP1: BioMAP Diversity Plus: SAg Assay for Monocyte Chemoattractant Protein-1 (MCP1) Biomarker Activity (AID 2283090); conditions: primary human HUVEC with PBMC; actives raise or lower the signal
Procedure, shortened: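 MCP-1 levels in the endothelial–PBMC SAg co-culture were quantified by ELISA at 24 h post-dosing; both increases and decreases versus DMSO scored. Cytotoxicity monitored by SRB total protein in parallel cultures.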

[15] = read-out: Monokine induced gamma interferon (MIG), CXCL9 (gene 4283); assay: BSK_SAg_MIG: BioMAP Diversity Plus: SAg Assay for Monokine induced gamma interferon (MIG) Biomarker Activity (AID 2283092); conditions: primary human HUVEC with PBMC; actives raise or lower the signal
Procedure, shortened: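 Values reflect bidirectional fitting of ELISA-measured MIG against DMSO vehicle, taken 24 h after dosing of a co-culture of human umbilical vein endothelial cells and peripheral blood mononuclear cells.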

[16] = BSK_SAg_PBMCCytotoxicity: PBMC Cytotoxicity Assessment in the BioMAP Diversity Plus: SAg Assay (AID 2283093); conditions: primary human HUVEC with PBMC;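 further: PBMC viability measured as Alamar Blue reduction fluorescence at 546/580 nm; fitted both ways against DMSO so a hit may be loss or gain of signal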;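 on AC50: PBMC superantigen activated with SEB plus TSST-1 one hour after compound addition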
Procedure, shortened: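 Compound added to 75,000 PBMC/well for 1 h; SEB and TSST-1 then added at 20 ng/mL final each; 90 h incubation; Alamar Blue 6 h; read 546/580 nm ex/em. Activity fitted bidirectionally relative to DMSO baseline.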

[17] = read-out: E-selectin (Homo sapiens) (UniProt P16581); assay: BSK_SAg_Eselectin: BioMAP Diversity Plus: SAg Assay for Eselectin Biomarker Activity (AID 2283091); conditions: primary human HUVEC with PBMC; actives raise or lower the signal
Procedure, shortened: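 Cell-surface E-selectin is read by ELISA at 24 h in the SAg co-culture of HUVEC and PBMC. Curves are fitted in both directions relative to DMSO. Parallel SRB total-protein staining tracks overt toxicity.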

Measured: AC50

E-selectin (Homo sapiens), sequence (P16581 whole entry, looked up): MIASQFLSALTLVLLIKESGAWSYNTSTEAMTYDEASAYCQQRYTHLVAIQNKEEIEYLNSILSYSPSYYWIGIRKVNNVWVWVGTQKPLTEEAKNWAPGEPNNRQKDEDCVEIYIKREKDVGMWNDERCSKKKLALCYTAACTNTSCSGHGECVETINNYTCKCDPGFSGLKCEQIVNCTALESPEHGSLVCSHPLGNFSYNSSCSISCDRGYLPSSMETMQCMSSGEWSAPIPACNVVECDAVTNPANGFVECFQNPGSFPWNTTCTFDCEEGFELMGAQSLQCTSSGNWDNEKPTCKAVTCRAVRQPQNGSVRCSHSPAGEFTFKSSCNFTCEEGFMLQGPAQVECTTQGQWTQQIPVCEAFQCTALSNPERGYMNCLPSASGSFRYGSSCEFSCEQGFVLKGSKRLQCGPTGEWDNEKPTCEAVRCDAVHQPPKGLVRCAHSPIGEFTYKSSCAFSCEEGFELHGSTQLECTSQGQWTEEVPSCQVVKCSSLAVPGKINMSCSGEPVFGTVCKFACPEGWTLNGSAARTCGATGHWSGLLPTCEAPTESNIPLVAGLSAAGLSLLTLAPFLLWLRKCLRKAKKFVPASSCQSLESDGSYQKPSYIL
Tumor necrosis factor (Homo sapiens), sequence (P01375 whole entry, looked up): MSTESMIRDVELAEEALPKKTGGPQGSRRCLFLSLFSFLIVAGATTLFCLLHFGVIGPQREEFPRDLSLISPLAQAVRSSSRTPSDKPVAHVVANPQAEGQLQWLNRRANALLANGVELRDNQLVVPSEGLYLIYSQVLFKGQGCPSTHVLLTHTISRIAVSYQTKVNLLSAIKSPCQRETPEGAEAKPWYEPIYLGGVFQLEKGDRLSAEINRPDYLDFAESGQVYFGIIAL

[Cl-].[Cl-].[Hg+2]
inactive: [7] | [8] | [9] | [14] | [15]
active: [1] 13.5 µM | [2] 13.1 µM | CD40, CD40 (gene 958) [3] 38.8 µM | [4] 37 µM | [5] 30.9 µM | [6] 20 µM | [10] 31.7 µM | [11] 32.9 µM | [12] 33 µM | CD38, CD38 (gene 952) 36.6 µM | CD40, CD40 (gene 958) [13] 32 µM | CD69, CD69 (gene 969) 36.8 µM | [16] 31 µM

CS(=O)(=O)NC(=O)c1cc(Oc2ccc(C(F)(F)F)cc2Cl)ccc1[N+](=O)[O-]
inactive: all assays above

CC(O)CCO (stereo not drawn)
not listed: [17]
inactive: all other assays above

N#CC(Br)Br
not listed: [17]
inactive: all other assays above
